Reference: PubChem BioAssay (EPA / NIEHS)
Records with an inconclusive call do not appear. Activity calls are given as the source filed them. How the source made its calls, unless noted: active means hit-call score of the fitted dose curve at least 0.9, where 1 is the maximum; inactive means score below 0.9.

What was measured:
[1] = target: Nucleoli Translocation, AR (gene 367) (UniProt P10275); experiment: UPITT_HCI_U2OS_AR_TIF2_Nucleoli_Antagonist: University of Pittsburgh U2OS Androgen Receptor-Transcriptional Intermediary Factor 2 (AR-TIF2) Antagonism High Content Imaging Assay for Nucleoli Translocation (AID 2283997; active means hit-call score of the fitted dose curve at least 0.9, where 1 is the maximum)
How it was run: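 Antagonism is read as loss of nucleolar AR-RFP signal relative to DHT, imaged in U2OS cells also carrying GFP-TIF2. Compounds screened at 20 uM final, 0.2% DMSO; primary actives retested in triplicate.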

[2] = target: Nucleoli Translocation, AR (gene 367) (UniProt P10275); experiment: UPITT_HCI_U2OS_AR_TIF2_Nucleoli_Agonist: University of Pittsburgh U2OS Androgen Receptor-Transcriptional Intermediary Factor 2 (AR-TIF2) Agonism High Content Imaging Assay for Nucleoli Translocation (AID 2283998; active means hit-call score of the fitted dose curve at least 0.9, where 1 is the maximum)
How it was run: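 U2OS cells expressing RFP-tagged human AR and GFP-tagged TIF2; red fluorescence in nucleoli quantified by high-content imaging. Primary screen at 20 uM final (0.2% DMSO); concentration-response 0.195–50 uM (0.5% DMSO), fitted upward versus DMSO.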

[3] = target: Ratio of Nucleoli Translocation and Cytoplasm, AR (gene 367) (UniProt P10275); experiment: UPITT_HCI_U2OS_AR_TIF2_Nucleoli_Cytoplasm_Ratio_Antagonist: University of Pittsburgh U2OS Androgen Receptor-Transcriptional Intermediary Factor 2 (AR-TIF2) Antagonism High Content Imaging Assay for Ratio of Nucleoli Translocation and Cytoplasm (AID 2283999; active means hit-call score of the fitted dose curve at least 0.9, where 1 is the maximum;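 further: antagonists lower the DHT-driven ratio of nucleolar to cytoplasmic red signal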)
How it was run: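 High-content imaging of red fluorescence ratio, nucleoli versus cytoplasm, in U2OS expressing AR-RFP and TIF2-GFP, fitted relative to DHT. Compounds tested once at 20 uM final, then 0.195 to 50 uM final in serial dilution.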

[4] = target: Ratio of Nucleoli Translocation and Cytoplasm, AR (gene 367) (UniProt P10275); experiment: UPITT_HCI_U2OS_AR_TIF2_Nucleoli_Cytoplasm_Ratio_Agonist: University of Pittsburgh U2OS Androgen Receptor-Transcriptional Intermediary Factor 2 (AR-TIF2) Agonism High Content Imaging Assay for Ratio of Nucleoli Translocation and Cytoplasm (AID 2284000; active means hit-call score of the fitted dose curve at least 0.9, where 1 is the maximum;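 further: hits raise the red nucleolar to cytoplasm ratio above vehicle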)
How it was run: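 Compounds tested at 20 uM final in primary screen (0.2% DMSO) and 0.195-50 uM final in dose-response (0.5% DMSO). Imaging of human U2OS cells bearing RFP-AR and GFP-TIF2; endpoint is nucleoli/cytoplasm red signal ratio, positive direction relative to DMSO.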

[5] = CCTE_Simmons_MITO_basal_resp_rate: CCTE's HepG2 Seahorse XF Respirometric Screening Assay at Basal Respiratory State, Simmons Lab (AID 2284001); details: actives raise or lower the signal
How it was run: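 Basal-phase OCR in HepG2 cells, read at 6-min intervals across a 72-min run, with test compound injected at 125 nM–100 uM final (7 points). Fitted both directions against DMSO; three biological replicates per concentration.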

[6] = CCTE_Simmons_MITO_max_resp_rate: CCTE's HepG2 Seahorse XF Respirometric Screening Assay at Maximal Respiratory State [uncoupled], Simmons Lab (AID 2284002); details: actives raise or lower the signal
How it was run: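 HepG2 oxygen consumption measured on Seahorse XF after FCCP uncoupling, following test compound injection; 7 concentrations from 125 nM to 100 uM final. Readings every 6 min over 72 min, three biological replicates; bidirectional fit versus DMSO.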

[7] = CCTE_Simmons_MITO_inhib_resp_rate: CCTE's HepG2 Seahorse XF Respirometric Screening Assay at Inhibited Respiratory State [full ETC block], Simmons Lab (AID 2284006); details: actives raise or lower the signal
How it was run: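 This endpoint is the respiration rate remaining after rotenone/antimycin A block, in HepG2 cells on a Seahorse XF96. Chemicals spanned 125 nM–100 uM final, in three biological replicates. OCR was read every 6 minutes for 72 minutes and compared with DMSO vehicle.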

[8] = CCTE_Simmons_MITO_viability: CellTiter-Glo Viability Assessment for CCTE's HepG2 Seahorse XF Respirometric Screening Assay [post-hoc], Simmons Lab (AID 2284007; active means hit-call score of the fitted dose curve at least 0.9, where 1 is the maximum;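 on AC50: cells exposed to chemical for 90 min before the ATP read; actives lower ATP signal relative to DMSO baseline meaning reduced viability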)
How it was run: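 Luciferase-coupled ATP read-out after the Seahorse run: HepG2 cells treated 90 minutes with test chemical, 7-point series of 125 nM–100 uM final, in triplicate biological runs. Vehicle DMSO; dichlone as positive control over 8 concentrations.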

[9] = CCTE_Harrill_HTTr_Viability_MCF7: CCTE's 6-hour Cell Viability Assessment for the High-Throughput Transcriptomics (HTTr) Platform, in MCF-7 cells cultured in DMEM + 10% fetal bovine serum, Harrill Lab (AID 2284010)
How it was run: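 Propidium iodide exclusion, imaged by high-content analysis, gauged viability after a six-hour exposure across eight concentrations. Cells were MCF-7 grown in DMEM with 10% fetal bovine serum; fits run in both directions against DMSO.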

[10] = CCTE_Harrill_HTTr_Apoptosis_MCF7: CCTE's 6-hour Apoptosis Assessment for the High-Throughput Transcriptomics (HTTr) Platform, in MCF-7 cells cultured in DMEM + 10% fetal bovine serum, Harrill Lab (AID 2284011)
How it was run: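 MCF-7 cells in DMEM + 10% FBS exposed 6 h to chemicals over an eight-point dilution series. Caspase-3/7 activation imaged by high-content CellEvent Green staining; fitted bidirectionally versus DMSO.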

[11] = CCTE_Harrill_HTTr_Apoptosis_DMEM_24hr: (Pilot) CCTE's 24-hour Apoptosis Assessment for the High-Throughput Transcriptomics (HTTr) Platform, in MCF-7 cells cultured in DMEM + 10% fetal bovine serum, Harrill Lab (AID 2283983)
How it was run: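 Caspase-3/7 activity read by high-content imaging (CellEvent Green reagent) 24 h after dosing. MCF-7 cells grown in DMEM with 10% FBS received an eight-point concentration series; fits were bidirectional versus DMSO.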

[12] = CCTE_Harrill_HTTr_Apoptosis_PRF_DMEM_6hr: (Pilot) CCTE's 6-hour Apoptosis Assessment for the High-Throughput Transcriptomics (HTTr) Platform, in MCF-7 cells cultured phenol red-free DMEM + 10% charcoal-stripped fetal bovine serum, Harrill Lab (AID 2283984)
How it was run: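 Caspase-3/7 activity (CellEvent Green) read by high-content imaging 6 h after dosing, eight concentrations. Cells: MCF-7, phenol red-free DMEM with 10% charcoal-stripped serum. Curves fit both directions against DMSO.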

[13] = CCTE_Harrill_HTTr_Apoptosis_PRF_DMEM_24hr: (Pilot) CCTE's 24-hour Apoptosis Assessment for the High-Throughput Transcriptomics (HTTr) Platform, in MCF-7 cells cultured in phenol red-free DMEM + 10% charcoal-stripped fetal bovine serum, Harrill Lab (AID 2283986)
How it was run: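 Eight concentrations tested for 24 h on MCF-7 grown in charcoal-stripped serum, phenol red-free DMEM. High content imaging of CellEvent Caspase 3/7 Green signal gives apoptosis read-out, fitted both ways relative to DMSO.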

[14] = CCTE_Shafer_MEA_acute_spike_number: CCTE's Neural Acute Assay for Total Number of Spikes, Shafer Lab (AID 2284008);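 on AC50: curve fitted for decrease in spike count so AC50 reflects inhibitors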
How it was run: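 Rat primary cortical neurons on 48-well MEA plates, DIV 13 or 15, at 37 C. 40 min baseline then 40 min with compound (0.03-40 uM); spikes detected at 8x rms noise, expressed as percent change from baseline.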

[15] = CCTE_Shafer_MEA_acute_firing_rate_mean: CCTE's Neural Acute Assay for Mean Firing Rate, Shafer Lab (AID 2284009);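 further: analyzed for loss of signal so actives lower firing rate relative to DMSO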
How it was run: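 Primary rat cortical neurons on 16-electrode MEA wells were exposed on DIV 13 or 15 to compound (0.03-40 uM). Spike counts per recording time, averaged over electrodes, were compared between 40-min baseline and 40-min post-exposure recordings as percent change.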

[16] = CCTE_Shafer_MEA_acute_burst_number: CCTE's Neural Acute Assay for Single-Electrode Bursts, Shafer Lab (AID 2284013)
How it was run: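 Primary rat cortical neurons on 16-electrode MEA wells, DIV 13 or 15, exposed to compound (0.03-40 uM; ≥3 wells); 40-min recordings at 37 C before and after treatment. Burst count expressed as percent change from baseline, DMSO as negative control.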

[17] = CCTE_Shafer_MEA_acute_burst_duration_mean: CCTE's Neural Acute Assay for Mean Burst Duration, Shafer Lab (AID 2284014);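 further: hits are decreases in mean burst duration relative to DMSO controls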
How it was run: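 Mean burst duration was compared between a 40 min baseline and a 40 min recording in the presence of compound (0.03-40 uM, 37 C), giving percent change per well. Cultures were rat cortical neurons at DIV 13 or 15; wells needed ≥10 active electrodes.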

[18] = CCTE_Shafer_MEA_acute_per_burst_spike_number_mean: CCTE's Neural Acute Assay for Average Number of Spikes Per Burst, Shafer Lab (AID 2284015);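 further: hits are decreases in mean spikes per burst versus baseline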
How it was run: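 Percent change in mean spikes per single-electrode burst is compared between a 40 min baseline and a 40 min recording with compound (0.03-40 uM). Cultures were rat cortical neurons on MEA plates at DIV 13 or 15, recorded at 37 C, with DMSO as the negative control.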

[19] = CCTE_Shafer_MEA_acute_interburst_interval_mean: CCTE's Neural Acute Assay for Mean Interburst Interval, Shafer Lab (AID 2284016);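 further: percent change of mean interburst interval versus each well's own pre-dose baseline; curves fitted for decrease in interburst interval relative to DMSO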
How it was run: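 Percent change in mean single-electrode interburst interval was calculated per well from 40 min recordings before and after compound (0.03-40 uM). Recordings were made at 37 C on rat cortical cultures at DIV 13 or 15, with spikes detected at 8x rms threshold.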

[20] = CCTE_Harrill_HTTr_CellCount_MCF7: CCTE's Cell Proliferation Assessment for the High-Throughput Transcriptomics (HTTr) Platform, Harrill Lab (AID 2284012; active means hit-call score of the fitted dose curve at least 0.9, where 1 is the maximum;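 further: cells exposed to compound for six hours; intended direction is loss of nuclei count meaning fewer cells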)
How it was run: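 Cell count from high-content imaging of Hoechst-labeled nuclei serves as viability/growth readout. Chemicals were applied to MCF-7 cells in eight concentrations for six hours, with fitting in both directions relative to DMSO.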

Measured: AC50

Sequence of Nucleoli Translocation, AR (gene 367) (P10275 whole entry, looked up): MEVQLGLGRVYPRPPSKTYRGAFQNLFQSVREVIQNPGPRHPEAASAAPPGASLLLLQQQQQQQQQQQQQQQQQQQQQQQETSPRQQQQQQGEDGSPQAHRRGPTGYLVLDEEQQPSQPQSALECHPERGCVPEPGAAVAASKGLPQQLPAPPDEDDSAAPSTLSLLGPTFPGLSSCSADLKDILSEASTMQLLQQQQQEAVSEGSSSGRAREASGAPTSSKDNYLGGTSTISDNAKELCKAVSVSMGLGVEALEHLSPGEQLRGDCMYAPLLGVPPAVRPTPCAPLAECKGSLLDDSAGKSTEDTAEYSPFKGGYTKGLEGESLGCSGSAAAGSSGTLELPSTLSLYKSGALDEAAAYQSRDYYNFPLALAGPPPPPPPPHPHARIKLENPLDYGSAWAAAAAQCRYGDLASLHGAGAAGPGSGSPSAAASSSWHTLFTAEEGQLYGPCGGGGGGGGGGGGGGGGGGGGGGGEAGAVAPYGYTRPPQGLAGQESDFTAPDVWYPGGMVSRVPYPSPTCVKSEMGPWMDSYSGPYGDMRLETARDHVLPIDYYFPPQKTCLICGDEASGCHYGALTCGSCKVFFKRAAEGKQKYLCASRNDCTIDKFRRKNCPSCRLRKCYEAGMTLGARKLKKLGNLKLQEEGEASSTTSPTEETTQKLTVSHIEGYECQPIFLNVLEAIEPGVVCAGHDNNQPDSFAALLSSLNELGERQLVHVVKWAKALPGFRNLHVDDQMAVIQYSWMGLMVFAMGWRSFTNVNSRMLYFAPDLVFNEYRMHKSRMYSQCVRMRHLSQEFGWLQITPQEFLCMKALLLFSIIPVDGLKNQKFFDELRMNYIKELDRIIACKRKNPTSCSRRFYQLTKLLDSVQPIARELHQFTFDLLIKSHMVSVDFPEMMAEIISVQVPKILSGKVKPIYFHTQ
Sequence of Ratio of Nucleoli Translocation and Cytoplasm, AR (gene 367) (P10275 whole entry, looked up): as above

CCN(Cc1cccnc1)C(=O)c1cccc(Cl)c1[C@]1(C)C(=O)N(Cc2ccc(OC)cc2OC)c2ccc(Cl)cc21
inactive: [1] | [2] | [3] | [4] | [7] | [8] | [9] | [10]
active: [5] 2.36 µM | [6] 2.17 µM

CC1(C)NC(=O)N(c2ccc([N+](=O)[O-])c(C(F)(F)F)c2)C1=O
active: [5] 37.2 µM | [6] 33.8 µM
inactive: [11] | [12] | [13] | [7] | [8] | [9] | [10]

COCC(C)OCC(C)OCC(C)O (centres undefined)
inactive: [1] | [2] | [3] | [4] | [9] | [10]

CC(=O)N1CCN(c2ccc(OC[C@H]3CO[C@](Cn4ccnc4)(c4ccc(Cl)cc4Cl)O3)cc2)CC1
inactive: [8] | [14] | [15] | [9] | [10] | [16] | [17] | [18] | [19]
active: [5] 8.55 µM | [6] 12.7 µM | [7] 9.46 µM

CN1C(=O)N(c2ccccc2Br)Cc2cnc(Nc3ccc4c(c3)OCC(CO)O4)nc21 (centres undefined)
inactive: [7] | [9] | [10] | [20]
active: [5] 35.1 µM | [6] 50 µM | [8] 33.7 µM

O=C1c2ccccc2C(=O)N1CCc1noc(-c2ccc(CN3CCCCCC3)s2)n1
active: [5] 57.5 µM | [6] 39.8 µM
inactive: [7] | [8] | [9] | [10]

CN(C)c1ccc(C(=C2C=CC(=[N+](C)C)C=C2)c2ccc(N(C)C)cc2)cc1
active: [1] 0.262 µM | [2] 14.6 µM | [3] 2.66 µM | [5] 50 µM | [6] 41.6 µM | [7] 61.6 µM | [8] 21.4 µM | [14] 0.416 µM | [15] 0.406 µM | [9] 14.4 µM | [16] 0.348 µM
inactive: [4] | [10] | [17] | [18] | [19]

NCc1cccc(C2CCN(C(=O)c3ccc(C#Cc4ccccc4F)o3)CC2)c1
inactive: [2] | [7] | [8] | [20] | [17]
active: [1] 72.7 µM | [3] 27.2 µM | [4] 50 µM | [5] 37.2 µM | [6] 61.4 µM | [14] 9.02 µM | [15] 9.02 µM | [9] 50 µM | [10] 61.4 µM | [16] 8.95 µM | [18] 35.3 µM | [19] 4.14 µM

CC/C(=C(/CC)c1ccc(O)cc1)c1ccc(O)cc1
inactive: [9] | [10] | [16] | [17] | [19]
active: [5] 8.17 µM | [6] 11.3 µM | [7] 6.72 µM | [8] 12 µM | [14] 8.49 µM | [15] 8.49 µM | [18] 6.76 µM

CC(C)(c1cc(Br)c(O)c(Br)c1)c1cc(Br)c(O)c(Br)c1
inactive: [7] | [8] | [14] | [15] | [9] | [10] | [16] | [17] | [18] | [19]
active: [5] 4.5 µM | [6] 6.61 µM

CCCCCCCCCCCO
inactive: [6] | [7] | [9] | [10]
active: [5] 80.1 µM

O=c1c(-c2ccc(O)cc2)coc2cc(O)cc(O)c12
inactive: [1] | [2] | [3] | [4] | [9] | [10]

Oc1ccc2ccccc2c1
inactive: [1] | [2] | [3] | [4] | [9] | [10]

CCCCOC(=O)c1ccc(O)cc1
active: [5] 23.7 µM | [6] 50 µM | [19] 31 µM
inactive: [1] | [2] | [3] | [4] | [7] | [8] | [14] | [15] | [9] | [10] | [16] | [17] | [18]

O=C(O)c1ccccc1C(=O)OCc1ccccc1
inactive: [1] | [4] | [9] | [10]

Cc1cc(F)ccc1-c1cc(N2CC[C@@H](O)[C@H]2CO)ncc1N(C)C(=O)C(C)(C)c1cc(C(F)(F)F)cc(C(F)(F)F)c1
active: [2] 40.8 µM | [4] 60.4 µM | [5] 40.8 µM | [6] 36.7 µM
inactive: [1] | [7] | [8] | [9] | [10]

NC(=O)c1nc(-c2cccc(-c3cc(F)ccc3OCC(F)(F)C(F)(F)F)c2)n[nH]1
active: [2] 13.2 µM | [4] 12.7 µM | [5] 6.26 µM | [6] 6.36 µM | [14] 0.648 µM | [15] 0.649 µM | [16] 0.446 µM | [18] 4.11 µM
inactive: [1] | [3] | [7] | [8] | [9] | [10] | [17] | [19]
